Experimental data reported in PubChem BioAssay (EPA / NIEHS).
Records with an inconclusive call do not appear. The source made the active and inactive calls. How the source made its calls: active means hit-call score of the fitted dose curve at least 0.9, where 1 is the maximum; inconclusive means response in the unintended direction; inactive means score below 0.9.

What follows are molecules tested on organic anion transporter (SLCO1B1), SLCO1B1 (gene 10599) (assay: CLD_SLCO1B1_6hr: CellzDirect (CLD) Gene Expression Assay for organic anion transporter (SLCO1B1) at 6 hours (AID 2283668)).
Method: CLD_6hr is a cell-based, multiplexed-readout assay that uses hepatocyte, a human liver primary cell, with measurements taken at 6 hours after chemical dosing in a 96-well plate.CLD_SLCO1B1_6hr is one of 16 assay component(s) measured or calculated from the CLD_6hr assay. It is designed to make measurements of mRNA induction, a form of inducible reporter, as detected with chemiluminescence signals by Quantitative Nuclease Protection Assay (qNPA) technology.Data from the assay component CLD_SLCO1B1_6hr was analyzed at the endpoint, CLD_SLCO1B1_6hr, in the positive analysis fitting direction relative to DMSO as the negative control and baseline of activity. Using a type of inducible reporter, gain-of-signal activity can be used to understand changes in the reporter gene as they relate to the gene SLCO1B1. Furthermore, this assay endpoint can be referred to as a primary readout. To generalize the intended target to other relatable targets, this assay endpoint is annotated to the transporter intended target family, where subfamily is organic anion transporter.
Human hepatocyte cultures were treated daily for two consecutive days with fresh dosing solutions containing appropriate concentrations of the 320 ToxCast chemicals (chemical identities were blinded to CellzDirect and other ToxCast collaborators), vehicle control (0.2% DMSO), and positive control inducers as summarized in Table 1. Due to the large number of treatment groups and chemicals examined, the ToxCast chemicals were divided into two groups (spanning two independent cultures of hepatocytes from separate donor preparations (Hu778: ToxCast plates 1 and 2; Hu776: ToxCast plates 3 and 4). Each preparation of human hepatocyte cultures was treated with respective vehicle control, medium only control, set of six positive controls/reference chemicals for the five hepatic receptor pathways, and a subset of eight of the ToxCast chemicals (indoxacarb, pyrithiobac-sodium, norflurazon, cyhalofop-butyl, methomyl, thiram, acetochlor, and propiconazole). These replicate data, coupled with internal replicates designed within the blinded ToxCast chemical library, provided additional data to evaluate interindividual differences between hepatocyte preparations and their potential impact on chemical profiles.Cell morphology and integrity were evaluated using phase-contrast microscopy as an indicator of hepatocyte cell health (Tyson & Green, 1987). Cultures for each treatment group (i.e., media, vehicle [0.2% DMSO], positive control inducers [multiple concentrations], and the ToxCast chemicals [multiple concentrations]) were observed and cell morphology was assessed relative to vehicle control cultures at each harvest time point (0, 6, 24, or 48 h). […] Images were evaluated at the conclusion of the study to assess changes in cell integrity and account for the effects of chemical exposure on uncharacteristic changes in concentration-dependent gene expression profiles. The results from these determinations of apparent cytotoxicity were annotated (yes/no) alongside the corresponding qNPA data for reference.At the conclusion of each treatment period, hepatocyte cultures (96-well) were washed with 1 volume of HBSS, lysed by addition of 25 ul ArrayPlate lysis buffer (HTG, Tucson, AZ), and 70 ul/well of Denaturation Oil, denatured by incubation at 95C for 10 min, and frozen at approximately -70C until analysis by nuclease protection assay (qNPA) (Roberts et al., 2007). For qNPA analysis, cell lysates were thawed at 50C for approximately 30 min, qNPA probes were added, and samples were incubated at 95C for 10 min to begin the detection process by denaturing the target RNA, dissociating the duplexes and secondary structure hybridization. At the conclusion of the hybridization period, S1 nuclease reagent was added to each sample to digest all nonprotected nucleotides at 50C for 60-90 min. […]

Question: `CC(C)N(C(=O)COc1nnc(C(F)(F)F)s1)c1ccc(F)cc1` was tested. Which outcome did it give?
Answer: inactive

Question: `CCc1ccc(C(=O)NN(C(=O)c2cc(C)cc(C)c2)C(C)(C)C)cc1` was tested. Which outcome did it give?
Answer: inactive

Question: With `CC1(c2ccc(Oc3ccccc3)cc2)OC(=O)N(Nc2ccccc2)C1=O` (stereo not given) as the molecule, how does the outcome read?
Answer: inactive

Question: For `Oc1cc(Cl)ccc1Oc1ccc(Cl)cc1Cl`, which outcome is on record?
Answer: inactive

Question: With `O=C(O)C(F)(F)C(F)(F)C(F)(F)C(F)(F)C(F)(F)C(F)(F)C(F)(F)F` as the molecule, how does the outcome read?
Answer: inactive

Question: With `[2H]C1([2H])[n+]2ccccc2-c2cccc[n+]2C1([2H])[2H]` as the molecule, how does the outcome read?
Answer: inactive

Question: For `CCC(C)(NC(=O)c1cc(Cl)c(C)c(Cl)c1)C(=O)CCl` (stereo not given), which outcome is on record?
Answer: inactive

Question: `O=S1OCC2C(CO1)C1(Cl)C(Cl)=C(Cl)C2(Cl)C1(Cl)Cl` (stereo not given) was tested. Which outcome did it give?
Answer: inactive

Question: With `CCS(=O)(=O)c1cccnc1S(=O)(=O)NC(=O)Nc1nc(OC)cc(OC)n1` as the molecule, how does the outcome read?
Answer: inactive

Question: `COc1cc(OC)nc(NC(=O)NS(=O)(=O)c2cc(NC=O)ccc2C(=O)N(C)C)n1` was tested. Which outcome did it give?
Answer: inactive

Question: Which outcome does the source give for `CNC(=O)CSP(=S)(OC)OC` here?
Answer: inactive

Question: `CC[C@H](C)[C@H]1O[C@]2(C=C[C@@H]1C)C[C@@H]1C[C@@H](C/C=C(\C)[C@@H](O[C@H]3C[C@H](OC)[C@@H](O[C@H]4C[C@H](OC)[C@@H](O)[C@H](C)O4)[C@H](C)O3)[C@@H](C)/C=C/C=C3\CO[C@@H]4[C@H](O)C(C)=C[C@@H](C(=O)O1)[C@]34O)O2` (tested in a mixture with another compound) was tested. Which outcome did it give?
Answer: inactive

Question: `CN1CSC(=S)N(C)C1` was tested. Which outcome did it give?
Answer: inactive

Question: `CCN(CC)C(=O)SCc1ccc(Cl)cc1` was tested. Which outcome did it give?
Answer: inactive

Question: Which outcome does the source give for `O=C(O)CCCOc1ccc(Cl)cc1Cl` here?
Answer: inactive

Question: For `COP(=S)(OC)Oc1ccc([N+](=O)[O-])cc1`, which outcome is on record?
Answer: inactive

Question: For `CC(C)OC(=O)Nc1cccc(Cl)c1`, which outcome is on record?
Answer: inactive

Question: `O=[N+]([O-])c1c(Cl)c(Cl)c(Cl)c(Cl)c1Cl` was tested. Which outcome did it give?
Answer: inactive

Question: How did the outcome turn out when `COC(=O)c1ccccc1S(=O)(=O)NC(=O)Nc1nc(C)nc(OC)n1` was run?
Answer: inactive

Question: Which outcome does the source give for `CCOc1nc(NC)nc(NC(=O)NS(=O)(=O)c2ccccc2C(=O)OC)n1` here?
Answer: inactive

Question: For `N#CN`, which outcome is on record?
Answer: inactive

Question: Which outcome does the source give for `O=[N+]([O-])/N=C1\NCCN1Cc1ccc(Cl)nc1` here?
Answer: inactive

Question: With `C#CCN1C(=O)COc2cc(F)c(N3C(=O)C4=C(CCCC4)C3=O)cc21` as the molecule, how does the outcome read?
Answer: inactive

Question: For `O=C(Nc1ccccc1)Nc1cnns1`, which outcome is on record?
Answer: inactive

Question: `CCOCN(C(=O)CCl)c1c(C)cccc1CC` was tested. Which outcome did it give?
Answer: inactive

Question: Which outcome does the source give for `CNC(=O)/C=C(\C)OP(=O)(OC)OC` here?
Answer: inactive

Question: Which outcome does the source give for `COC(=O)c1ccccc1S(=O)(=O)NC(=O)N(C)c1nc(C)nc(OC)n1` here?
Answer: inactive

Question: `O=C1c2ccccc2C(=O)N1SC(Cl)(Cl)Cl` was tested. Which outcome did it give?
Answer: inactive

Question: Which outcome does the source give for `CNC(=O)Oc1ccccc1OC(C)C` here?
Answer: inactive

Question: `COc1nn(CSP(=S)(OC)OC)c(=O)s1` was tested. Which outcome did it give?
Answer: inactive
